Sm TGR inh – S. mansoni TGR enzyme inhibition; purified TGR, DTNB reduction, TNB absorbance 405 nm; actives 3% (n = 360,000); Potency, µM (titrated, usually from 114 µM), actives largely listed as inhibitors; also: nearly all actives have a fitted effect of over 60% in size
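Kinetic colorimetric format: TGR-catalysed, NADPH-driven DTNB reduction monitored via TNB absorbance. Enzyme dispensed at 20 nM; compound exposure 15 min at room temperature before reaction start.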
AmpC no deterg – AmpC beta-lactamase inhibition without detergent | actives 0.52% (n = 330,000) | AmpC nitrocefin hydrolysis, absorbance 480 nm, 0.0001% Triton | Potency, µM (highest dose often 57.1 µM), most hits filed as inhibitors | AID 485341 | P00811; also: nearly all actives have a fitted effect of over 20% in size
Target sequence (P00811 whole entry, looked up): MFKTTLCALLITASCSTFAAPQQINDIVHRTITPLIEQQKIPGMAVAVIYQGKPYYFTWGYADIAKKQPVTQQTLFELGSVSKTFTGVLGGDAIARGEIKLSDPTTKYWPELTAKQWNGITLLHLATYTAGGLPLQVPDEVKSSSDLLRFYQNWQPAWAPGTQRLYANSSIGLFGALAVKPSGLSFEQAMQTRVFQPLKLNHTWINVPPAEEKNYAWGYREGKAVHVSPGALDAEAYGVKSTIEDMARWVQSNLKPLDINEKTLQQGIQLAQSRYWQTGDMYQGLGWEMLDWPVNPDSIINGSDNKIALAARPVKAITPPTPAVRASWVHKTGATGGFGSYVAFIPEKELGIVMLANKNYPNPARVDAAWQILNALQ
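20 mM phosphate pH 7.0 + 0.01% (detergent screen) or 0.0001% Triton X-100; 5.3 nM AmpC reagent; cpd preinc 15 min RT; nitrocefin (800 uM stock) to start; A480 q20 s × 4 min; Activity was normalised to no-enzyme and no-compound control wells.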
AmpC inh detg – AmpC beta-lactamase inhibition with detergent present; AmpC hydrolysis of nitrocefin, absorbance 480 nm, 0.01% Triton; Potency, µM (doses to about 114 µM), hits mostly inhibitors; actives 0.041% (n = 370,000); AID 485294; also: nearly all actives have a fitted effect of over 25% in size
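20 mM phosphate pH 7.0 + 0.01% (detergent screen) or 0.0001% Triton X-100; 5.3 nM AmpC reagent; cpd preinc 15 min RT; nitrocefin (800 uM stock) to start; A480 q20 s × 4 min; Activity was normalised to no-enzyme and no-compound control wells.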
Of the large screens only hits and unclear results are named; the others gave an inactive call. Rows were chosen to be rich in hits. Some 3.3% of all compounds tested hit in one or more screens of this group. Calls follow the shape of the dose curve; as a rule, active = well fitted curve in the direction sought with a large enough effect; inconclusive = small, poorly fitted or top-dose-only effect, or another doubt; inactive = no such curve, though single readings can be large; an effect the other way counts as inactive or inconclusive.

O=C(CCl)N(c1ccccc1)c1c[nH]c2ccccc12	Sm TGR inh 3.16µM
CCOC(=O)c1csc(N)c1-c1ccc([N+](=O)[O-])cc1	none
COc1ccc(NS(=O)(=O)c2cccc3nonc23)c(OC)c1	Sm TGR inh 17.8µM
O=C(CC1C(=O)NCCN1Cc1ccc(F)c(F)c1)NCCn1cccn1 (stereo unspecified)	Sm TGR inh 45µM
COc1ccc(S(=O)(=O)n2nc(OC(=O)c3ccccc3Br)cc2N)cc1	Sm TGR inh inconclusive, AmpC inh detg inconclusive
CC(C)CN(CC(C)C)C1=N/C(=C\c2ccco2)C(=O)N1c1ccccc1	Sm TGR inh 6.3µM
O=C(NC(N1CCCCCC1)C(Cl)(Cl)Cl)c1ccccc1Cl (stereo unspecified)	Sm TGR inh inconclusive, AmpC inh detg inconclusive
C/C(CC(=O)Nc1cccc2c1CCCC2)=N\NC=O	none
N=C1/C(=C/c2coc3ccccc3c2=O)C(=O)N=C2SC(c3ccco3)=NN12	Sm TGR inh 10µM
Cc1nn(Cc2ccc(Cl)c(Cl)c2)c(C)c1NC(=O)c1cc(-c2ccco2)on1	Sm TGR inh 45µM
COc1ccccc1/C=C/C=C1\Oc2c(ccc(O)c2CN2CCN(CCO)CC2)C1=O	Sm TGR inh inconclusive
O=C(O)c1cc(-c2ccco2)nn1-c1cccc(Cl)c1	Sm TGR inh 63µM
O=C(Nc1ccc([N+](=O)[O-])cc1Br)c1cc2ccccc2nc1Cl	none
Cc1ccc(S(=O)(=O)Nc2cc3c(cc2N2CCOCC2)n(C)c(=O)c(=O)n3C)cc1	none
O=C(NNC(=O)C1CC=CCC1)c1ccccc1Cl (stereo unspecified)	none
COc1ccc(-c2nc3sc(CCNC(=O)c4ccc(C(C)(C)C)cc4)c(C)n3n2)cc1	none (no result: AmpC no deterg)
Cn1c(=O)c2nncnc2n(C)c1=O	AmpC inh detg inconclusive
Cc1ccc2cccc(OCCCOc3ccccc3F)c2n1	none
CCOc1ccc(NC(=O)CN(C)C(=O)c2ccccc2-n2cnnn2)cc1OCC	AmpC inh detg inconclusive
C/C=C/c1ccc(OCCOc2cccc3cccnc23)c(OC)c1	none
COc1ccc(-n2c(=S)[nH]c3c(oc4ccccc43)c2=O)cc1	AmpC inh detg inconclusive
Cc1c(NC(=O)COC(=O)C23CC4CC(CC(Br)(C4)C2)C3)c(=O)n(-c2ccccc2)n1C	none
CCOC(=O)c1ccc(N2C(=O)CC(N3CCC(O)(c4ccc(Br)cc4)CC3)C2=O)cc1 (stereo unspecified)	Sm TGR inh 50µM
Cc1ccc(N2C(=O)CC(Sc3cccs3)C2=O)cc1 (stereo unspecified)	Sm TGR inh 7.1µM
Nc1cc(-c2ccc(Br)cc2)nn1S(=O)(=O)c1cccc2nsnc12	AmpC inh detg inconclusive
C#CCNC(=O)C1=C[C@H](c2csc3ccccc23)C[C@H](OCc2ccc(CO)cc2)O1	none
COCCCNC(=O)CN(c1ccc(F)cc1)S(=O)(=O)c1ccc2c(c1)OCCO2	none
COc1cc(NC(=O)CC2C(=O)N(c3cccc(C)c3)C(=O)N2Cc2ccco2)cc(OC)c1 (stereo unspecified)	Sm TGR inh 50µM (no result: AmpC no deterg)
O=C(O)c1ccc(N2C(=O)/C(=C/c3ccc(-c4ccc([N+](=O)[O-])cc4)o3)C=C2c2ccccc2)cc1	Sm TGR inh 44.7µM, AmpC inh detg inconclusive
Cc1ccc(SCC(=O)OCC(=O)N(C)CC(=O)Nc2ccc(F)cc2)cc1	none
CC(C)CCNC(=O)Cc1ccc(Nc2nc(=S)[nH]c3ccccc23)cc1	AmpC no deterg 16µM
O=C(C(=O)N1CCN(c2ccc(F)cc2)CC1)c1cn(CC(=O)N2CCOCC2)c2ccccc12	none
CN1C(=O)C(Cc2cccs2)C(=O)N(C)C1=O	Sm TGR inh inconclusive, AmpC inh detg inconclusive
S=C1N[C@H]2CCCC[C@@H]2N1	none
Cc1ccc(-n2ncc3c2CC(C)(C)CC3NC(=O)C2CCOCC2)cc1 (stereo unspecified)	Sm TGR inh inconclusive
CC(C)(C)c1ccc(Oc2ccc(NC(=O)c3ccccc3C(=O)O)cn2)cc1	Sm TGR inh inconclusive
O=C(Nc1ccc(S(=O)(=O)N2CCCC2)cc1)C1CCN(S(=O)(=O)c2ccc(F)cc2)CC1	AmpC inh detg inconclusive
COc1ccc(CN2CCc3ccc(NC(=O)CCc4ccccc4OC)cc3C2)c(O)c1	none
CN(C)/C=C1/C(=O)NC(=O)N(CCNc2ncc(C(F)(F)F)cc2Cl)C1=O	Sm TGR inh 11.2µM
COc1ccc(-c2cc(-c3ccc(OC)cc3)[nH]n2)cc1	none
CC(C)NS(=O)(=O)c1ccc(CCC(=O)NCc2ccc3c(c2)OCO3)cc1	none
COc1ccc(N2C(=O)/C(=C\c3ccco3)N=C2SCC(=O)N(C(C)C)C(C)C)cc1Cl	Sm TGR inh inconclusive, AmpC inh detg inconclusive
Cc1ncc(CN2CCCC(C(=O)Nc3ccc(-c4ccco4)cc3)C2)cn1 (stereo unspecified)	Sm TGR inh 45µM
COCc1c(C(=O)OCC(=O)N(C)C2CCS(=O)(=O)C2)oc2ccccc12 (stereo unspecified)	none
COc1cc(OC)c(NS(=O)(=O)c2cc3c(cc2C)NC(=O)CO3)cc1Cl	none (no result: AmpC no deterg)
CCCn1cc2c(c1-c1ccc(C)cc1)c(=O)n(C)c(=O)n2C	none
NS(=O)(=O)c1cccc(NS(=O)(=O)c2ccc(/C=C/C(=O)O)cc2)c1	Sm TGR inh 25.1µM
Cc1ccc(S(=O)(=O)/C(=C/Cl)NC(=O)c2ccccc2)cc1	Sm TGR inh 40µM, AmpC inh detg inconclusive
Cc1ccc(OC(=O)c2ccc(C)c(C)c2)cn1	none
Cc1ccc(N2C(=O)CC(Nc3ccc(Cl)c(S(=O)(=O)N(C)C)c3)C2=O)c(C)c1 (stereo unspecified)	Sm TGR inh 32µM, AmpC no deterg 28µM
CCOC(=O)[C@@H]1[C@H]2COc3cc(OC)ccc3[C@@H]2N2C(=O)N(c3ccc(Cl)cc3)C(=O)[C@@]12C	none
Cc1ccccc1OCC(=O)N/N=C/c1sc(=O)n(Cc2cccc(C(=O)O)c2)c1Cl	Sm TGR inh inconclusive, AmpC no deterg inconclusive
CCC(=O)N1N=C(c2ccc(Cl)cc2)CC1c1ccco1 (stereo unspecified)	none
Cc1ccc(S(=O)(=O)NC(=O)Nc2nnc(C3CC3)s2)cc1	AmpC no deterg 4.5µM
Oc1c(C(Nc2cccc(C(F)(F)F)c2)c2ccncc2)ccc2cccnc12 (stereo unspecified)	Sm TGR inh 35µM
NC(=O)c1ccc(NC(=O)CSc2cn(CC(=O)N3CCOCC3)c3ccccc23)cc1	none
N#Cc1ccc(CN2C(=O)NC3(CCCCCC3)C2=O)cc1	none
Cc1ccc(-n2nc3c(c2NC(=O)c2ccco2)CS(=O)(=O)C3)cc1	Sm TGR inh inconclusive
CCOCCCNC(=O)c1c(NC(=O)c2cc(=O)c3ccccc3o2)sc2c1CCC2	none (no result: AmpC no deterg)
Cc1ccc(S(=O)(=O)NNc2ccccc2)c(C)c1	Sm TGR inh 40µM
O=C(Nc1ccc(Cl)c(S(=O)(=O)N2CCCCC2)c1)c1ccco1	none
COc1cccc(/C(O)=C2/C(=O)C(=O)N(CCN3CCOCC3)C2c2cccnc2)c1 (stereo unspecified)	Sm TGR inh 22µM
CCN(CC)C(=O)c1sc2c(c1C)c(=O)n(-c1ccccc1)c(=O)n2CC(=O)Nc1ccc(C)cc1C	none (no result: AmpC no deterg)
COc1ccc(CCNC(=O)c2cnc3sc(N4CCOCC4)nn3c2=O)cc1OC	none (no result: AmpC no deterg)
Cc1ccccc1Cc1c(C)nc2nc(SCC(=O)NC(C)c3ccccc3)nn2c1C (stereo unspecified)	none (no result: AmpC no deterg)
Cc1cccc(N2CCN(C(=O)c3cnn(-c4ccccc4)c3C3CCN(C(=O)OC(C)(C)C)CC3)CC2)c1C	none (no result: AmpC no deterg)
COC(=O)[C@H](Cc1ccccc1)NC(=O)NCCc1ccc(OC)cc1	none
O=C(CSCc1ccc(Cl)cc1)Nc1ccc2c(c1)OCCO2	AmpC no deterg 11µM
O=C(/C=C/c1cc(Br)ccc1O)c1ccco1	Sm TGR inh 14µM
CC1(C)Cc2c(C#N)c(NCCc3ccccc3)nc(-c3ccco3)c2CO1	Sm TGR inh inconclusive
COc1ccc(NC(=O)/C=C\C(=O)N(c2ccc(C(C)C)cc2)C(C(=O)NCc2ccco2)c2ccc(C)cc2)cc1 (stereo unspecified)	Sm TGR inh 56.2µM (no result: AmpC no deterg)
